Assay outcomes (PubChem BioAssay)
Sampled rows, rich in hits. Any-hit rate of the full collection: about 3.9%.
HSF1 activator: increases HSF-1 driven luciferase reporter signal. NIH3T3-HGL HSF-1 luciferase reporter, MG132, 8 h; 100% = twice DMSO control signal. activation, % at 9 µM. actives 1.7% (n = 300,000);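 active = mean replicate activation of at least 50% with a set share of replicates each reaching 50%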;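 also: 0% = median of the neutral control wells and 100% = twice that signal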
Wnt act: activates Wnt/beta-catenin signaling in a reporter cell assay; activation, % at 9.35 µM; activator, plate reader; actives 1.2% (n = 300,000); in the data active = activation above about 30%, passing the limit was not always enough;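 also: 0% = neutral control wells and 100% = positive control wells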
HSF1 inhib: HSF1 inhibition. AID 2098. actives 0.77% (n = 300,000). NIH3T3-HGL HSE-luciferase, MG132-induced, luminescence 8 h; active compounds read low. activity change, negative = inhibition, % at 7.5 µM (by protocol);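 active = more than half of replicate wells show activity change below -50%, luminescence cut by over half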;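 also: luciferase reports HSF-1 transcriptional activity via heat shock element; 0% = median of DMSO wells and -100% = zero luminescence signal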
esBAF inh: inhibitors of esBAF chromatin remodeling in mouse ES cells | actives 2% (n = 350,000) | reporter increase, % at 12.5 µM | Bmi1-luciferase knock-in reporter, 24 h; 100% = twice the neutral-well signal; in the data active = activation above about 40%;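 also: 0% = median of the plate's neutral control wells and 100% = double that signal; a rise in the Bmi1 reporter signal indicates esBAF inhibition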
MITF TRPM1 HTS: increases MITF-driven TRPM1 promoter luciferase signal; SK-MEL-5 TRPM1-promoter luciferase, 24 h; % of positive control, neutral wells = 0; activation, % at 12.5 µM; actives 0.75% (n = 300,000); AID 588334;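 active = mean activation of at least 80% with every replicate also reaching 80%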;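 also: 0% = neutral control wells and 100% = parthenolide positive control wells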
Active calls of the source: *.

Screening O=C(COC(=O)C1CC2C=CC1C2)Nc1ccc2c(c1)OC(F)(F)O2 (stereo unspecified) returned HSF1 activator 105.0*, HSF1 inhib 87.5, esBAF inh 3.1 and MITF TRPM1 HTS -2.3.
`Cc1ccc(O)c(-c2cc(-c3ccccc3[N+](=O)[O-])[nH]n2)c1` gave HSF1 activator 59.1*, HSF1 inhib 42.0 and MITF TRPM1 HTS 67.8.
Screening COc1ccc2oc(=O)c(C(=O)N3CCN(C(=O)c4ccccc4)CC3)cc2c1 returned HSF1 activator 7.1, Wnt act -1.3, HSF1 inhib -1.9, esBAF inh -0.5 and MITF TRPM1 HTS 1.1.
For COc1ccc(Cn2nnnc2CN2CCc3ccccc32)cc1 the results were HSF1 activator -0.6, Wnt act -3.3, HSF1 inhib 11.2 and MITF TRPM1 HTS -4.9.
For O=C(/C=C/c1ccc2c(c1)OCO2)c1ccc(F)cc1 the results were HSF1 activator 25.8, Wnt act 27.2, HSF1 inhib 8.8, esBAF inh 31.1 and MITF TRPM1 HTS 62.4.
Screening Cc1ccnc(NC(=O)Nc2cccc(F)c2)n1 returned HSF1 activator 35.4, Wnt act 80.0*, HSF1 inhib 27.3, esBAF inh 12.8 and MITF TRPM1 HTS 28.5.
`C[C@@H]1CN([C@@H](C)CO)S(=O)(=O)c2ccc(-c3ccncc3)cc2O[C@@H]1CN(C)S(=O)(=O)c1ccccc1F` gave esBAF inh -3.2.
O=C(CN1CCCC1)Nc1cc(F)ccc1F was read as HSF1 activator 3.8, Wnt act 10.5, HSF1 inhib 1.1 and MITF TRPM1 HTS -10.1.
Screening CCCc1cn(CC[C@H]2CC[C@@H](NC(=O)C3CCCCC3)[C@@H](CO)O2)nn1 returned esBAF inh -0.2.
`CO[C@H](C(=O)N(C)C[C@@H]1OCc2ccccc2-c2ccccc2C(=O)N([C@@H](C)CO)C[C@@H]1C)c1ccccc1` gave esBAF inh 2.9.
For O=C(C[C@@H]1C=C[C@@H](NC(=O)c2ccc(F)cc2)[C@@H](CO)O1)NCc1ccncn1 the results were esBAF inh 0.5.
For NCC[C@@H]1CC[C@H](NS(=O)(=O)Cc2ccccc2)[C@H](CO)O1 the results were esBAF inh -4.0.
For Cc1cc(C)n(CCC(=O)N/N=C/c2ccc(Br)c([N+](=O)[O-])c2)n1 the results were HSF1 activator 19.8, Wnt act 36.4*, HSF1 inhib 3.4, esBAF inh 3.3 and MITF TRPM1 HTS -6.0.
Cc1ccc(C(=O)N2CCC(C(=O)NC3CCCC3)CC2)cc1 was read as HSF1 activator -8.7, Wnt act 0.9, HSF1 inhib -5.9, esBAF inh 8.1 and MITF TRPM1 HTS -0.7.
For O=C(Nc1cccc(-c2cn3ccccc3n2)c1)c1cnccn1 the results were HSF1 activator 54.2*, Wnt act 7.8, HSF1 inhib 16.1, esBAF inh 23.4 and MITF TRPM1 HTS -2.4.
Screening CC(=O)c1ccc(NC(=S)Nc2cccc3cnccc23)cc1 returned HSF1 activator 42.8, Wnt act 11.5, HSF1 inhib 33.1 and MITF TRPM1 HTS 12.5.
`CC(C)c1ccc(Nc2ncccc2C(=O)O)cc1` gave HSF1 activator inconclusive, Wnt act 16.6, HSF1 inhib 27.5, esBAF inh 60.3* and MITF TRPM1 HTS 46.1.
Screening CC(C)(C)c1ccc(C(=O)Nc2cccc3c(=O)[nH][nH]c(=O)c23)cc1 returned HSF1 activator -60.9, HSF1 inhib -61.4* and MITF TRPM1 HTS -40.6.
For Cc1c(Cl)cccc1Nc1nc(N)nc(CSCCO)n1 the results were HSF1 activator 14.0, HSF1 inhib 3.7 and MITF TRPM1 HTS -11.4.
`Nc1ccc(C#Cc2ccc3oc4ccccc4c(=O)c3c2)cc1` gave HSF1 activator 1.8, Wnt act 19.8, HSF1 inhib 4.2, esBAF inh 42.1* and MITF TRPM1 HTS 57.7.
For O=C(NC(=S)Nc1cc(C(F)(F)F)ccc1Cl)c1ccccc1 the results were HSF1 activator 20.2, HSF1 inhib 2.8, esBAF inh 25.4 and MITF TRPM1 HTS -10.1.
For O=C(CNCCc1ccc(F)cc1)Nc1cc(F)ccc1F the results were HSF1 activator -68.6, Wnt act -0.4, HSF1 inhib -60.1* and esBAF inh -7.0.
O=C1c2ccccc2CCCC12N=NCC2c1cccc2ccccc12 (stereo unspecified) was read as HSF1 activator -7.1, Wnt act -2.5, HSF1 inhib -3.1, esBAF inh -0.5 and MITF TRPM1 HTS -4.0.
Screening C[C@H](CO)N1C[C@H](C)[C@@H](CN(C)Cc2ccc(C(=O)Nc3ccccc3N)cc2)Oc2ccc(NC(=O)Cc3cn(C)c4ccccc34)cc2C1=O returned esBAF inh -11.2.
CCOC(=O)c1c(NC(C)=O)sc2c(O)cccc12 was read as HSF1 activator 5.0, Wnt act -0.9, HSF1 inhib 3.6 and esBAF inh -5.8.
`Cc1noc(C)c1S(=O)(=O)N(C)C[C@@H]1OCCCC[C@H](C)Oc2ccc(N(C)C)cc2C(=O)N([C@H](C)CO)C[C@H]1C` gave esBAF inh 16.8.
For COc1ccc(C(=O)Cc2cc3ccccc3oc2=O)cc1 the results were HSF1 activator 56.2*, Wnt act 10.4, HSF1 inhib 47.8, esBAF inh 56.0* and MITF TRPM1 HTS 121.2*.
`CCN(CC)c1ccc(C=NNc2ccc([N+](=O)[O-])cn2)cc1` gave Wnt act 48.4* and MITF TRPM1 HTS 44.0.
For Cc1noc(C)c1NC(=O)Nc1ccc2c(c1)C(=O)N([C@H](C)CO)C[C@@H](C)[C@@H](CN(C)C(=O)Nc1ccccc1)OCCCC[C@@H](C)O2 the results were esBAF inh 4.4.
`COc1ccc(NC(=O)Nc2cccc3c2O[C@H](CN(C)C)[C@@H](C)CN([C@@H](C)CO)C3=O)cc1` gave esBAF inh 19.5.
For O=c1cc(-c2ccccc2F)oc2ccccc12 the results were HSF1 activator 28.9, Wnt act 47.0*, HSF1 inhib 20.8 and esBAF inh 57.6*.
Screening COc1ccc(C(=O)CCNc2cccc(Cl)c2)cc1 returned HSF1 activator 34.8, Wnt act 68.6*, HSF1 inhib 31.0 and MITF TRPM1 HTS 74.2.
For COc1ccc(C(=O)N/N=C/C(=O)c2ccccc2)cc1 the results were HSF1 activator 49.9, Wnt act 32.3*, HSF1 inhib 43.0, esBAF inh 62.1* and MITF TRPM1 HTS 77.8.
`O=C(c1ccccn1)N1C[C@@H]2[C@H](c3ccccc31)[C@H](CO)N2C(=O)CC1CC1` gave esBAF inh -3.4.
`COCC(=O)Nc1c(C(=O)Nc2ccc3c(c2)OCO3)oc2ccccc12` gave HSF1 activator 27.2, Wnt act 27.1, HSF1 inhib 12.7, esBAF inh 63.0* and MITF TRPM1 HTS 58.9.
